From publication PMC4336329 (PLoS ONE, 2015)
About 14,000 (4.5%) of roughly 310,000 compounds showed an effect of 50% or more. Effects have a minus sign here. The entries come from a sample that favours strong results as a whole.

molecular target: human ether-à-go-go-related gene (hERG) potassium channel (human, UniProt Q12809); experiment: primary screen, population patch clamp on CHO cells stably expressing hERG; higher = less effect of the substance
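Also: peak tail current of the secondary pulse compared with the same well before compound.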

human ether-à-go-go-related gene (hERG) potassium channel, sequence (Q12809 whole entry, looked up): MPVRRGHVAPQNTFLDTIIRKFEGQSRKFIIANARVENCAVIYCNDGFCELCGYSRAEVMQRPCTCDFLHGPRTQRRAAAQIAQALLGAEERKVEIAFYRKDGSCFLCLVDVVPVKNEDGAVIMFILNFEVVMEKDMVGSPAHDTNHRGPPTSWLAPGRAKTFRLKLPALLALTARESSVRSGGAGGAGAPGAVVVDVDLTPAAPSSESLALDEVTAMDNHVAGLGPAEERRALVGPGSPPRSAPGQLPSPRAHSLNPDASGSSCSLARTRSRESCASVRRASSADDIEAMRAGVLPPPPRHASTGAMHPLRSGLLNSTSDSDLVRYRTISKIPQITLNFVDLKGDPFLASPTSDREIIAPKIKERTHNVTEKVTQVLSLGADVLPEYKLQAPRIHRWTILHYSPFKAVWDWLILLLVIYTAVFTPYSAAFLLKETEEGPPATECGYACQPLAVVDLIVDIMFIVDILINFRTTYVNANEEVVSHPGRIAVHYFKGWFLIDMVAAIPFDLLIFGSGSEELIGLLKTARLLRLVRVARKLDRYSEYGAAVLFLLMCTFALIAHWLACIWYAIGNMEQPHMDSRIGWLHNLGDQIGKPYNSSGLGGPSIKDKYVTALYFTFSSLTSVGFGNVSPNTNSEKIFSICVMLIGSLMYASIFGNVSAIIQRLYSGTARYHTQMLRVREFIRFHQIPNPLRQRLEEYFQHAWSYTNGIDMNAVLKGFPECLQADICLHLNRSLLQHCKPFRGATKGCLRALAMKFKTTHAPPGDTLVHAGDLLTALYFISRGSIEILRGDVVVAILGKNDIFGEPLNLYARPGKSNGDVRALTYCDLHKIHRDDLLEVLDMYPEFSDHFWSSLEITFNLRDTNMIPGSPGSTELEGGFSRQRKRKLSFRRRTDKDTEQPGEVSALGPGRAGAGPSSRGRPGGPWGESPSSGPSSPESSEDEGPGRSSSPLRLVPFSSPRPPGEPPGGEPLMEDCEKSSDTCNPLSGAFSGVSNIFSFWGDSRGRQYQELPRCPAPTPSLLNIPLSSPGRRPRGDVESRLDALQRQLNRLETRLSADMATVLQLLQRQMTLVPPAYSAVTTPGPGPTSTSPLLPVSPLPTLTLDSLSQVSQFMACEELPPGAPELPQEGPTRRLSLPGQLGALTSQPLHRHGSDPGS

Row | SMILES | hERG current change (%, negative = inhibition) at 10uM
1 | Cc1cccc(C(=O)NCCN(C)C)c1.Cl | 8.43%
2 | CCc1nn2c(=O)cc(COC(=O)c3cc(Cl)c(OC)c(OC)c3)nc2s1 | -69.5%
3 | O=C(Nc1ccc2c(c1)OCO2)C1CCN(C(=O)c2ccc(Cl)cc2)CC1 | -73.5%
4 | CC(=O)NCCC(=O)N1CCc2c([nH]c3ccccc23)C1c1cccc(C)c1 (stereo not shown) | -14.3%
5 | CCN1CCN(S(=O)(=O)c2ccc(Cl)c(C(=O)N(C)Cc3ccc(F)cc3)c2)CC1 | -25.1%
6 | Cc1nc2ccccn2c1C(=O)N/N=C/c1ccccc1[N+](=O)[O-] | 2.26%
7 | COc1ccc(CCN2CCCC(CN(C)Cc3cccc(OC)c3)C2)cc1 (stereo not shown) | -60.6%
8 | CC(C)c1nc(SCc2ccccn2)c2c(=O)n(C)c(=O)n(C)c2n1 | 5.32%
9 | COc1ccccc1C1CC(c2ccc(NS(C)(=O)=O)cc2)=NN1S(=O)(=O)c1ccccc1 (stereo not shown) | -69.6%
10 | CC1C(=O)NN=C1C(=O)N/N=C/c1cccs1 (stereo not shown) | 17.3%
11 | Cc1cc(C)n(CC(=O)c2ccccc2)c(=O)c1C#N | 10.9%
12 | CCSC1=N/C(=C\C=C2/Oc3ccccc3N2CC)C(=O)S1 | -3.2%
13 | CCn1c(SCC(=O)N2CCN(c3ccc(F)cc3)CC2)nc2ccccc2c1=O | -45.2%
14 | COc1ccc(CNC(=O)C/C(C)=N/NC(=O)Cc2ccc(OC)cc2)cc1 | 3.39%
15 | Cc1ccc(C(=O)N/C(=C\c2ccco2)C(=O)NCCN2CCOCC2)cc1C | -3.01%
16 | Cc1ccc(C(=O)N/C(=C/c2cccs2)C(=O)N2CCCCCC2)cc1 | -46%
17 | COc1ccc(S(=O)(=O)NCc2ccccn2)cc1NC(=O)c1ccc(C)cc1 | -16.5%
18 | COc1ccc(NC(=O)C2CCCN(c3cnccn3)C2)c(OC)c1 (stereo not shown) | 21.4%
19 | CC1(c2ccc(OC(F)F)cc2)NC(=O)N(CC(=O)Nc2ccc(F)cc2)C1=O (stereo not shown) | -45.5%
20 | Clc1ccccc1OCCCCn1ccnc1 | -2.93%
21 | Brc1ccc(-c2nnc3sc(CN4CCN(c5ccccc5)CC4)cn23)cc1 | -1.83%
22 | COCCCNC(=S)N1CCN(c2nc(-c3ccccc3)cs2)CC1 | -5.55%
23 | O=C(O)Cc1ccc(C(=O)c2cccs2)s1 | 11.8%
24 | Cc1cccnc1NC1=NCC(C)S1 (stereo not shown) | 3.1%
25 | CCN(CC)S(=O)(=O)c1ccc(-c2cn3ccc(C)cc3n2)cc1 | 7.52%
26 | Cn1c(=O)c2ccccc2n(CC(=O)NC2CCCC2)c1=O | 9.82%

Row | SMILES | hERG current change (%, negative = inhibition) at 10uM
27 | C#Cc1cccc(C(=O)NC2CCCN(C3Cc4ccccc4C3)C2)c1 (stereo not shown) | -64.4%
28 | CC(=O)Nc1ccc(CN2CCN(c3cccc(C(F)(F)F)c3)CC2)cc1 | -38%
29 | Cc1cc(C)c(NC(=O)CN(C)C(C)C(=O)N2CCc3ccccc32)c(C)c1 (stereo not shown) | -50.3%
30 | CCOc1ccc(NC(=O)CN2CCN(CC(=O)Nc3ccccc3OC)CC2)cc1 | -74.1%
31 | S=C(NCc1ccc(Cl)c(Cl)c1)Nc1ccc2c(c1)OCO2 | -6.19%
32 | COc1cccc(-n2nnc3c(=O)n(CC(=O)OCc4ccccc4)cnc32)c1 | 9.39%
33 | CC1CCCC(NC(=O)CCC(=O)NCc2ccccc2)C1C (stereo not shown) | 11.5%
34 | O=C(NCCN1CCOCC1)c1ccccc1N1C(=O)[C@@H]2Cc3c([nH]c4ccccc34)C(c3ccccc3)N2C1=O (stereo partly shown) | -20.4%
35 | CCc1nn2c(=O)cc(COC(=O)c3ccc(SC)cc3OC)nc2s1 | -18.7%
36 | CC(C)N1CCN(Cc2cccc([N+](=O)[O-])c2)CC1 | -2.13%
37 | COc1ccc(C(=O)Nc2ncccc2C)cc1S(=O)(=O)N1CCCc2ccccc21 | 9.01%
38 | CCc1c(C)nc2ncnn2c1N1CCN(S(=O)(=O)c2ccc(OC)cc2)CC1 | -36%
39 | Nc1ccc(C(=O)OCC(=O)c2cccc([N+](=O)[O-])c2)cc1 | 39.8%
40 | C=CCn1c(SCC(=O)Nc2cc(C)on2)nc2sc3c(c2c1=O)CCCC3 | -4%
41 | O=C(CSCc1ccccc1Br)N/N=C/c1ccc(OCC(=O)N2CCCCC2)cc1 | -15.9%
42 | N#Cc1ccc(N2CCNCC2)c(F)c1 | -69%
43 | Cc1cc(C)cc(NC(=O)N2CCCC2C(=O)Nc2ccc(-n3cnnn3)cc2)c1 (stereo not shown) | -54.1%
44 | Cc1cccc(NS(=O)(=O)c2ccc(OCC(=O)N3CCCC3)cc2)c1 | -19.1%
45 | Cc1ccc2c(C(=O)CN3CCCC3)c(C)[nH]c2c1 | -6.89%
46 | C=CCn1c(SCC(=O)Nc2ccc3c(c2)OCO3)nnc1-c1ccccc1OC | -7.02%
47 | FC(F)Oc1ccc(NC(=S)NCc2nc3ccccc3[nH]2)cc1 | -79.2%
48 | COCCn1c(SCC(=O)Nc2sc(C)c(C)c2C#N)nnc1C(C)C | -3.62%
49 | CNC(=O)CN(C)S(=O)(=O)c1ccc(OC)c(Cl)c1 | 6.65%
50 | COc1cc(OC)cc(C(=O)NCCNC(=O)c2ccccn2)c1 | 14.3%
51 | O=C(Oc1ccccc1)Oc1ccc2c(c1)oc(=O)c1ccccc12 | 16.9%
52 | CCOC(=O)N1CCC(NC(=O)c2cccs2)CC1 | 6.2%
